Reference: PubChem BioAssay AID449762 (Southern Research Specialized Biocontainment Screening …, 2010)
Out of some 330,000 compounds screened, about 1,900 (0.58%) were called active. About 4% were inconclusive and are not listed. Cut-off read from the data, not from the text of the source: inconclusive = inhibition above about 70% without an active follow-up result; inactive = below that. Only a sample is shown. Results with a measured potency or affinity are listed apart.

test: M. tuberculosis growth inhibition, HTS (AID 449762);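 note: bacterial growth assessed after seven days of incubation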; details: M. tuberculosis H37Rv growth inhibition, 7H9 media; at 25 µM; hits give high values

SMILES	inhibition
CCN(CC)c1ccc(C2C(C(C)=O)C(=O)CC(C)(O)C2C(C)=O)cc1 (stereo not drawn)	-4.35% (inactive)
C1CN(c2nc3nonc3nc2N2C[C@H]3CC[C@H]2C3)CCS1	-11% (inactive)
CCNC(=S)N(CCc1c(C)[nH]c2ccccc12)Cc1cccnc1	-3.56% (inactive)
CN1CCN(C(=O)CCN2C(=O)/C(=C\c3ccccc3F)SC2=S)CC1	-5.52% (inactive)
COc1ccc(C#Cc2c(-c3ccccc3)n(C)c3ccccc23)cc1	6.76% (inactive)
COc1ccc(-c2c(C#Cc3ccsc3)c3cc(Br)ccc3n2C)cc1	8.44% (inactive)
COc1cc(CNCc2ccccc2)cc(Cl)c1OC	-0.38% (inactive)
COc1cc(CNCCO)cc(Cl)c1OCc1ccccc1Cl	1.99% (inactive)
CCN(C(=O)c1cnc2scc(C)n2c1=O)c1ccccc1C	-2.4% (inactive)
COc1ccc(NC(=O)CC(Cc2ccc(Cl)cc2)C(=O)O)cc1 (stereo not drawn)	1.62% (inactive)
Cc1cccc(C)c1NC(=O)CN(C)C(=O)c1ccccc1Cc1ccccc1	2.81% (inactive)
Cc1cc(C)n2nc(SCC(=O)NC(=O)c3ccccc3Cl)nc2n1	1.71% (inactive)
Cc1nn(-c2ccccc2)c2[nH]c(=O)c(CNCc3ccc4c(c3)OCO4)cc12	-4.36% (inactive)
CC(C)(C)c1nn(-c2ccccc2)c2[nH]c(=O)c(CNc3ccc4c(c3)OCCO4)cc12	52.8% (inactive)
Cc1ccccc1NC(=O)C1CCN(S(=O)(=O)c2cccc3nonc23)CC1	4.17% (inactive)
CCC[C@@H]1C[C@@H](C(=O)N[C@H]([C@@H](C)O)[C@H]2O[C@H](SC)[C@H](O)[C@@H](O)C2O)N(C)C1 (stereo partly drawn)	59.1% (inactive)
Cc1ccc(NC(=O)[C@@H](CC(C)C)NC(=O)[C@@H]2Cc3ccccc3CN2)cc1	2.07% (inactive)
CCOC(=O)C(C)Sc1ccc2nnc(CCNS(=O)(=O)c3ccc(C)cc3)n2n1 (stereo not drawn)	1.94% (inactive)
Cc1cc(C(F)(F)F)cc(NNC(=O)NC(=O)c2ccccc2Cl)n1	10.6% (inactive)
COC(CNS(=O)(=O)c1ccc(S(=O)(=O)NC2CC2)cc1)OC	1.93% (inactive)
Cc1ccc(S(=O)(=O)NNC(=O)Nc2ccc(Cl)cc2)cc1	0.2% (inactive)
COc1cc(SC)ccc1C(=O)NCCOc1ccc(Cl)cc1	64.9% (inactive)
O=C(Nc1ccc(N2CCN(C(=O)c3ccco3)CC2)cc1)c1ccccc1	2.03% (inactive)
O=C(Nc1ccc(N2CCN(C(=O)c3ccco3)CC2)cc1)c1ccco1	-1.95% (inactive)

SMILES	inhibition
NC(=O)CC(NC(=O)Cc1ccc(Br)cc1)c1ccc(NCc2ccccn2)c([N+](=O)[O-])c1 (stereo not drawn)	3.35% (inactive)
O=C(CN1C(=O)S/C(=C/c2cc(Br)cs2)C1=O)N1CCOCC1	5.49% (inactive)
COCCNC(=O)c1ccccc1NC(=O)CCSc1ccccc1	-2.26% (inactive)
CCC1CCCCN1Cc1nc2c(c(=O)n(C)c(=O)n2C)n1CCC(C)C (stereo not drawn)	-0.27% (inactive)
Cc1cccc(-c2oc3ccccc3c2-c2ccc3c(c2)OCO3)c1	52.4% (inactive)
COc1ccc(-c2c(-c3cccc(C)c3)oc3ccc(-c4ccc5c(c4)OCO5)cc23)cn1	-1.67% (inactive)
Cc1c(Cl)c([N+](=O)[O-])nn1CCCC(=O)Nc1ccc(Cl)cc1Cl	5.86% (inactive)
CC1=NOC(=O)/C1=C\c1ccc(-c2ccc(Br)cc2C(=O)O)o1	-4.04% (inactive)
CC1=NOC(=O)/C1=C\c1ccc(-c2cccc(Cl)c2)o1	60.5% (inactive)
Cc1c(NC(=S)Nc2cccc(Cl)c2)c(=O)n(-c2ccccc2)n1C	7% (inactive)
Cc1cccc(NC(=O)CN2CCN(C(=O)COc3cccc(Br)c3)CC2)c1C	1.13% (inactive)
COc1ccc(NC(=O)CSc2nc(N)c(C(=O)Nc3ccc(N(C)C)cc3)s2)cc1	15.8% (inactive)
CCOC(=O)c1sc(SCC(=O)Nc2ccc(N(C)C)cc2)nc1N	1.23% (inactive)
CCOC(=O)c1sc(NCCNc2nc(C)c(C(=O)OCC)s2)nc1C	-6.54% (inactive)
CCOC(=O)CSc1nnc(N)s1	-0.59% (inactive)
COc1cccc(CN(C)CC(=O)Nc2c(C)cccc2C(C)C)c1	1.22% (inactive)
O=C(c1csc2ccccc12)N1CCN(c2ccc(Cl)c(Cl)c2)CC1	2.65% (inactive)
N[C@@H](Cc1ccc(N(CCCl)CCCl)cc1)C(=O)O	-2.59% (inactive)
N[C@@H](Cc1cc(I)c(O)c(I)c1)C(=O)O	-4.28% (inactive)
N[C@@H](Cc1cc(Br)c(O)c(Br)c1)C(=O)O	1.75% (inactive)
NC(CS(=O)O)C(=O)O (stereo not drawn)	5.82% (inactive)
Cc1ccc(C(=O)NCC(=O)OCC(=O)c2ccc(Cl)s2)cc1	13.4% (inactive)
O=C(NC1CCSc2ccccc21)c1cc(S(=O)(=O)N2CCOCC2)ccc1F (stereo not drawn)	-1.41% (inactive)
O=C(NC1CC1)c1cc(=O)c2ccccc2o1	-13.4% (inactive)

SMILES	inhibition
COc1cc2c(cc1Cl)C(=O)C(F)(c1ccccc1)C(=O)N2 (stereo not drawn)	-6.77% (inactive)
Cc1nnc(SCc2ccc(C(=O)Nc3cc(Cl)ccc3C)cc2)s1	-1.77% (inactive)
COc1ccc(OC)c(NC(=O)c2ccc(CSc3nnc(C)s3)cc2)c1	49.4% (inactive)
CCOc1ccc(NC(=O)CSc2nnc(COc3c(C)cccc3C)o2)cc1	-12.7% (inactive)
COc1cc(NC(=O)Cc2ccccc2)c(C(=O)O)cc1OC	5.42% (inactive)
COc1ccc(-n2nnnc2CNC(=O)C(=O)c2c[nH]c3ccccc23)cc1	1.52% (inactive)
COc1ccc(-c2c(-c3ccccc3OC)sc3ccccc23)cc1OC	11.5% (inactive)
CCOC(=O)Cc1cn(C(=O)OC(C)(C)C)c2ccccc12	-4.41% (inactive)
Cc1ccc(NC(=O)CNCc2cccs2)c(Br)c1	1% (inactive)
CC(=O)c1ccc(NC(=O)CNCc2cccs2)cc1	-3.9% (inactive)
CSCCC(NC(=O)c1ccco1)C(=O)NC1CCC(C)CC1 (stereo not drawn)	-5.12% (inactive)
O=S(=O)(c1ccc2c(c1)OCCO2)C1CCC(S(=O)(=O)c2c(F)cccc2F)CC1 (stereo not drawn)	-1.16% (inactive)
CC[n+]1c(/C=C/N(C)c2ccccc2)oc2ccc(Cl)cc21	-7.91% (inactive)
CC[n+]1c(/C=C/N(C)c2ccccc2)oc2ccc(F)cc21	-7.16% (inactive)
COC(=O)c1ccc(NC(=O)CSc2nnc(C)n2CC2CCCO2)cc1 (stereo not drawn)	-1.12% (inactive)
CC(OC(=O)c1cccc(NS(C)(=O)=O)c1)C(=O)Nc1ccc2c(c1)OCO2 (stereo not drawn)	-1.53% (inactive)
Cc1nn(-c2ccccc2)c(C)c1/C=N/NC(=O)c1cc(O)cc(O)c1	0.86% (inactive)
Cc1cc(C(=O)N/N=C/c2c(C)nn(-c3ccccc3)c2C)n[nH]1	-1.35% (inactive)
Cc1ccc(-n2c(SCC(=O)N/N=C/c3c(C)nn(-c4ccccc4)c3C)nc3ccccc3c2=O)cc1	12% (inactive)
Cc1ccc(/C=N/NC(=O)CSc2nc3ccccc3c(=O)n2-c2ccccc2C)s1	6.56% (inactive)
CCCCNC(=O)CSc1nnc(Cc2ccc(Cl)c(Cl)c2)c(=O)[nH]1	4.24% (inactive)
O=c1ccc(=O)n2n1CC(O)C2	1.79% (inactive)
Cc1cc(Cl)c(S(=O)(=O)Nc2ccc(S(=O)(=O)N3CCOCC3)cc2)cc1OCC(N)=O	5.99% (inactive)
CC(C)Cn1c(N)c(C(=O)COC(=O)Cc2cccc(C(F)(F)F)c2)c(=O)n(C)c1=O	3% (inactive)

SMILES	inhibition
CCOC(=O)N/N=C(C)/C=C/c1ccccc1	-3.41% (inactive)
Cc1ccc(OCC(=O)NCc2cccnc2)cc1	-0.13% (inactive)
CC1CCN(C(=O)c2ccc(CSc3nc4ccncc4n3Cc3ccc(F)cc3)cc2)CC1	-5.51% (inactive)
CCCOc1ccc(CC(=O)NCC2(c3ccccc3)CCOCC2)cc1OC	5.05% (inactive)
Cc1ccc(N(CC(=O)NC2CCCC2)C(=O)CCC(=O)Nc2nccs2)cc1C	-7.45% (inactive)
C=CCNC(=O)CN1CCC(n2nnc3cc(C(F)(F)F)ccc32)CC1	-4.99% (inactive)
O=C(CN1CCC(n2nnc3ccccc32)CC1)NCc1cccs1	-0.03% (inactive)
O=C(CN1C(=O)/C(=C/c2ccccc2)SC1=S)NC1C=CS(=O)(=O)C1 (stereo not drawn)	2.53% (inactive)
COc1cccc(C2C3=C(N=c4s/c(=C\c5ccc(O)cc5)c(=O)n42)c2ccccc2CC3)c1OC (stereo not drawn)	65.1% (inactive)
COc1cccc(C2C3=C(N=c4s/c(=C\c5ccccc5O)c(=O)n42)c2ccccc2CC3)c1OC (stereo not drawn)	4.34% (inactive)
COc1ccccc1NC(=O)c1ccccc1C(=O)N(C)Cc1ccccc1	-2.3% (inactive)
Cc1cc(C)nc(SCC(=O)O)n1	0.26% (inactive)
O=C(c1ccc2nc[nH]c2c1)N1CCc2ccccc2C1	-3.52% (inactive)
CCC(=O)Nc1ccc(C(=O)Cn2ncc(Cl)c(Cl)c2=O)cc1	-3.99% (inactive)
Cc1ccc(NC(=O)CN(C)C(=O)Cn2ncc(Cl)c(Cl)c2=O)cc1	28.7% (inactive)
COc1ccc(CCC(=O)NCCCNC(=O)CCc2ccc(OC)cc2)cc1	8.41% (inactive)
CCCCc1cc(=O)oc2cc(C)cc(OC(C)C(=O)NC(Cc3c[nH]c4ccc(O)cc34)C(=O)O)c12 (stereo not drawn)	-11.4% (inactive)
O=C(COC(=O)c1ccccc1Br)Nc1ccc(F)cc1	45.4% (inactive)
O=C(Nc1ccc(F)cc1)c1cccc(NC(=O)C2C3CC4OC(=O)C2C4C3)c1 (stereo not drawn)	-6.31% (inactive)
O=C1CC(/C=C/c2ccncc2)=Nc2ccccc2N1	-0.65% (inactive)
O=C1CC(/C=C/c2ccccc2)=Nc2ccccc2N1	-1.18% (inactive)
